In the supplement of paper PMC10849652:
Of roughly 7,900 targets only a part is listed; those with a hit were picked by preference. About 0.6% of all pairs of compound and target were hits.

compound: C1=CC=C(C=C1)C2=NC(=C(N2)C3=CC=NC=C3)C4=CC(=C(C=C4)Cl)O; experiment: log2 fold change, soluble protein after heating vs DMSO (PISA); higher = thermal stabilisation; K562 cells, 10 uM, 30 min; active = over 0.2 and 3.5 SD of the protein, either way, in both replicates (recomputed)
Method in brief: (§1)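 Soluble protein was quantified by TMTpro 16plex LC-MS/MS after channel sums were equalised. It was obtained as the supernatant after 21,000xg for 90 min from pooled aliquots of K562 cells (2×10^6 cells/mL, 10 μM compound, 30 min) heated for 3 min across 48°C-58°C and extracted in PBS with 0.5% NP-40 at 4°C. Thermal stability values are relative to control samples and come from duplicates. They are given as log2 fold changes.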

UniProt Q9UHP3, sequence (Q9UHP3 whole entry, looked up): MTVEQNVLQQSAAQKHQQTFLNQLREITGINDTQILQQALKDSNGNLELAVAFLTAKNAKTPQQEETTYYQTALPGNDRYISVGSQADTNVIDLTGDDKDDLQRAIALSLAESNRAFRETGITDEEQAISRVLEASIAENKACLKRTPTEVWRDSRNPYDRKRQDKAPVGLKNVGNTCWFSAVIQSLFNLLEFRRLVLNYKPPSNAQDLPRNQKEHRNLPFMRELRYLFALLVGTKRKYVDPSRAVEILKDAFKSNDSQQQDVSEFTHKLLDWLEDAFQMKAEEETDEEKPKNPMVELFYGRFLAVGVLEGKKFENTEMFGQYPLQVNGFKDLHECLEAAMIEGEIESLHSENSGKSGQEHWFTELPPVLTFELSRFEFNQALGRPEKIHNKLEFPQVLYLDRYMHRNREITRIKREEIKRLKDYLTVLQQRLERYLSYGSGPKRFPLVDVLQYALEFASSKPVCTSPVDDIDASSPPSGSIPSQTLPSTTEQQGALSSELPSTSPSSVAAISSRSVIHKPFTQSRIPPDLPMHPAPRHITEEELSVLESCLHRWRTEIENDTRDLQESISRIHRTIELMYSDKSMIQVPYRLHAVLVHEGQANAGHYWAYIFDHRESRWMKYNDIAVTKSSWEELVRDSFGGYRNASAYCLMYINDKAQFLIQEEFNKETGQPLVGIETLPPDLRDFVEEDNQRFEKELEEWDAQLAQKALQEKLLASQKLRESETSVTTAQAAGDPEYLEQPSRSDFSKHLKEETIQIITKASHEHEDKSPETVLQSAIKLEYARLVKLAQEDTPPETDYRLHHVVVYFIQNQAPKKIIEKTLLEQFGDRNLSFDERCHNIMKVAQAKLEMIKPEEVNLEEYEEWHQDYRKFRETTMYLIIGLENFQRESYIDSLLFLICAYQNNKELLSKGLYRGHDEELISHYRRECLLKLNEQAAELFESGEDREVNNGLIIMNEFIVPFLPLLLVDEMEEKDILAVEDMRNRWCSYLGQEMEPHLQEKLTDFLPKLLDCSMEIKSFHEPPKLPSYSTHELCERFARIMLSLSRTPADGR
UniProt O43396, sequence (O43396 whole entry, looked up): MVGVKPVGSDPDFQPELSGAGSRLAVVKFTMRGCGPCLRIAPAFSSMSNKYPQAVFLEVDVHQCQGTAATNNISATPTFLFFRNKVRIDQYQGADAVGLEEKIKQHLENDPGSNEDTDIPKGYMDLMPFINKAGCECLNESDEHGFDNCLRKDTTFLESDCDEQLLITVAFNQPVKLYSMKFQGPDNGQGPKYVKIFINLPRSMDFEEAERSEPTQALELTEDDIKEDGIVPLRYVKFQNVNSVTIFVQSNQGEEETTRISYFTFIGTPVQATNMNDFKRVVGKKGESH
UniProt Q9Y5K5, sequence (Q9Y5K5 whole entry, looked up): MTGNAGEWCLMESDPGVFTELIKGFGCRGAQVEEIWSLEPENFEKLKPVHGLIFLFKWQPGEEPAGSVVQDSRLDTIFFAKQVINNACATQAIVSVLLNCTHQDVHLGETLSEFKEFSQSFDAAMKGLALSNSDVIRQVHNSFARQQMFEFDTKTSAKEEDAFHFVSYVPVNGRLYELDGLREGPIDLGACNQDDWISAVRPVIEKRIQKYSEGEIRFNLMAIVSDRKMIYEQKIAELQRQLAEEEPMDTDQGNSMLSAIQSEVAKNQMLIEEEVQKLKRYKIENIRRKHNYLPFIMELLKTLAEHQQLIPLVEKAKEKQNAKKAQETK
UniProt P51809, sequence (P51809 whole entry, looked up): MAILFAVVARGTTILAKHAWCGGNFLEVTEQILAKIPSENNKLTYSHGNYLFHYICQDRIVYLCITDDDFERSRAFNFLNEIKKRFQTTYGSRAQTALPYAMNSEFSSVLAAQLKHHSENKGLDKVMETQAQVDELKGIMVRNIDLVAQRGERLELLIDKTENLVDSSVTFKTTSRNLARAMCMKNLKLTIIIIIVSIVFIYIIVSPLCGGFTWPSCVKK
UniProt O75674, sequence (O75674 whole entry, looked up): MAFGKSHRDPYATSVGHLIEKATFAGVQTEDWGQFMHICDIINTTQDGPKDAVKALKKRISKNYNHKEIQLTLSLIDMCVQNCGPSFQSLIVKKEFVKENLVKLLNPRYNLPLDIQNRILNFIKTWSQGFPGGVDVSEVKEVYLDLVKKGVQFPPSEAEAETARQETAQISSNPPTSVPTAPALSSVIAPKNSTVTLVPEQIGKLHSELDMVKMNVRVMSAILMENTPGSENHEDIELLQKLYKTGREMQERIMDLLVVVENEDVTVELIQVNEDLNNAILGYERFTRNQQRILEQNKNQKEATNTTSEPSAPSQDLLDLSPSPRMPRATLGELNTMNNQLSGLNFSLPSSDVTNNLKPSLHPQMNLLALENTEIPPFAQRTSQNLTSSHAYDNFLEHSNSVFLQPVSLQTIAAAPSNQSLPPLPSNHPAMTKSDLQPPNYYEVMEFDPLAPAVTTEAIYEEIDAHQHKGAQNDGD
UniProt O95801, sequence (O95801 whole entry, looked up): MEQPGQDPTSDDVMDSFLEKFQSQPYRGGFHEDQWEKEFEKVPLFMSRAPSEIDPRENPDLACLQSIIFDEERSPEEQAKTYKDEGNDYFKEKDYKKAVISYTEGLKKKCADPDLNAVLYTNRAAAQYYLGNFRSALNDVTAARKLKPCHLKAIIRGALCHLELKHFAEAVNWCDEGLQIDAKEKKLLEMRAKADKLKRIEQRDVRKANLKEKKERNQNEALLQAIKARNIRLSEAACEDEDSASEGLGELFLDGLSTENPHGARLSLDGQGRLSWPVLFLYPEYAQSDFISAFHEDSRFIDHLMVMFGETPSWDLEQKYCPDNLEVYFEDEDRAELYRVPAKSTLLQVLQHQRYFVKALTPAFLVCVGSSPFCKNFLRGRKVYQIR
UniProt Q86UV5, sequence (Q86UV5 whole entry, looked up): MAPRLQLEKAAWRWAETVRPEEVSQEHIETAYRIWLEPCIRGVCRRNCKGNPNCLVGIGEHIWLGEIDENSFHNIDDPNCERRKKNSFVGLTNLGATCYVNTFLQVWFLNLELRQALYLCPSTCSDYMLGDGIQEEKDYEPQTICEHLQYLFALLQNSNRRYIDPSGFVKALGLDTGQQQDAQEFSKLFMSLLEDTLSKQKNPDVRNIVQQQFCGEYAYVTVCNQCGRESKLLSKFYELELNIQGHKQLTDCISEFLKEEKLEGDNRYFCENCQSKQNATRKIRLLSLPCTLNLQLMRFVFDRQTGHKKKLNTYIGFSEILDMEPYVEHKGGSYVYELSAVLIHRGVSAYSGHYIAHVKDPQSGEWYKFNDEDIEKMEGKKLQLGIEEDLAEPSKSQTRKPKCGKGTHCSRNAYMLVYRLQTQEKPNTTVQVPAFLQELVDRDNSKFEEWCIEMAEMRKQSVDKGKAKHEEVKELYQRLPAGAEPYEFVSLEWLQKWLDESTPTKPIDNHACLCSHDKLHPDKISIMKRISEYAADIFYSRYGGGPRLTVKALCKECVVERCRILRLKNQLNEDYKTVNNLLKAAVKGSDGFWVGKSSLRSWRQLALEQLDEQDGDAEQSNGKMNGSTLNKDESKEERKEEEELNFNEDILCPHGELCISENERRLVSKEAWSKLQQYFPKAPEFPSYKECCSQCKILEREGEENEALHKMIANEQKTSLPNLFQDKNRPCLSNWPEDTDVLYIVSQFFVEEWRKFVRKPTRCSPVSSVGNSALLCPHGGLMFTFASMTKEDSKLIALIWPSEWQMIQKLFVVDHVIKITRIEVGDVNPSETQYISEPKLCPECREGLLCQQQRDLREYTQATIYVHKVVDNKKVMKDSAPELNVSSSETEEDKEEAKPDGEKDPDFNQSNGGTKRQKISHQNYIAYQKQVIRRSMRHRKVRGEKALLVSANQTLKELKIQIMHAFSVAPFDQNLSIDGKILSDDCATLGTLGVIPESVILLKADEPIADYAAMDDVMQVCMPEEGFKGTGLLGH
UniProt Q969T4, sequence (Q969T4 whole entry, looked up): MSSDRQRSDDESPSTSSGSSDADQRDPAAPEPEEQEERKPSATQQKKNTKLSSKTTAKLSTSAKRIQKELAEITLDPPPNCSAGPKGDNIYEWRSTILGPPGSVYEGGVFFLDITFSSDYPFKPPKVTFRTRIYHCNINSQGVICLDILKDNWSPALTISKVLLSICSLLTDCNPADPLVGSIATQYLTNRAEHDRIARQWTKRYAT
UniProt Q92890, sequence (Q92890 whole entry, looked up): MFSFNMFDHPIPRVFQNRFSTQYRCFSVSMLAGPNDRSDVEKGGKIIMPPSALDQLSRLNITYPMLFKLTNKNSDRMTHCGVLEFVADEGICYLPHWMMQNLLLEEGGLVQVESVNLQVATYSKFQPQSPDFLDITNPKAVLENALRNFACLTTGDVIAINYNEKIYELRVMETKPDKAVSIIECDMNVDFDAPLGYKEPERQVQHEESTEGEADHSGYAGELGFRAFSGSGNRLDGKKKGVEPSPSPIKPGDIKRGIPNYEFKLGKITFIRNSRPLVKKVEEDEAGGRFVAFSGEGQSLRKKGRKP
UniProt Q53S58, sequence (Q53S58 whole entry, looked up): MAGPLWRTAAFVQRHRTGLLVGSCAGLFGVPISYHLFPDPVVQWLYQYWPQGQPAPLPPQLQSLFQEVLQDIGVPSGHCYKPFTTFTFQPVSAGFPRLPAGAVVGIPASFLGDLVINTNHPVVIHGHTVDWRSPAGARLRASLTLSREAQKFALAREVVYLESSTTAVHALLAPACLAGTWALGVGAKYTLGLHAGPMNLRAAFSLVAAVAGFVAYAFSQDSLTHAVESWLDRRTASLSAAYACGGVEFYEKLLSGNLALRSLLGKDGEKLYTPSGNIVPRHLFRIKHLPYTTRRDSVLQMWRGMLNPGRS
UniProt Q8N4H5, sequence (Q8N4H5 whole entry, looked up): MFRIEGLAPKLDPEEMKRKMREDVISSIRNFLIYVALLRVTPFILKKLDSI
UniProt Q99757, sequence (Q99757 whole entry, looked up): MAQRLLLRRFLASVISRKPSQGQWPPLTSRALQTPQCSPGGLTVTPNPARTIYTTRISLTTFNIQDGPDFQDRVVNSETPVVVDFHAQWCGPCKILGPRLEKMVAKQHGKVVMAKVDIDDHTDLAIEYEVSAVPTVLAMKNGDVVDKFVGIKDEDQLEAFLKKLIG

log2 fold change, inactive:
TOM1L1 (UniProt O75674) -0.023, USP48 isoform 8 (UniProt Q86UV5) 0.049, TTC4 (UniProt O95801) 0.081, VDAC1 (UniProt C9JI87) 0.091, UCHL5 isoform 3 (UniProt Q9Y5K5) -0.11, TXNL1 (UniProt O43396) 0.014, TMEM177 (UniProt Q53S58) -0.034, USP25 isoform 3 (UniProt Q9UHP3) -0.024, UBE2E3 (UniProt Q969T4) 0.014, TMEM263 (UniProt Q8WUH6) 0.02, UFD1 isoform 1 (UniProt Q92890) -0.01, VAMP7 (UniProt P51809) 0.065, VPS8 (UniProt Q8N3P4) 0.041

compound: C1=CC=C2C(=C1)C3=NNC4=CC=CC(=C43)C2=O; experiment: as above
Method in brief: as §1

log2 fold change, inactive:
TRAPPC8 (UniProt Q9Y2L5) -0.018, TOMM5 isoform 2 (UniProt Q8N4H5) -0.003, TTC33 (UniProt Q6PID6) -0.038, TSFM (UniProt P43897) -0.069, XPO6 (UniProt Q96QU8) -0.008, VPS35L (UniProt Q7Z3J2) 0.012, UBE4B isoform 4 (UniProt O95155) -0.013, TOP2A isoform 4 (UniProt P11388) 0.053, TMEM128 (UniProt Q5BJH2) -0.238, WASH2P (UniProt Q6VEQ5) 0.011, UTP3 (UniProt Q9NQZ2) -0.004, UGDH (UniProt O60701) 0.043, WDR43 (UniProt Q15061) 0.017, TNFRSF10A (UniProt O00220) 0.018, XPOT (UniProt O43592) -0.026, VPS33A (UniProt Q96AX1) -0.023, VPS13B (UniProt Q7Z7G8) -0.017, TMEM63B (UniProt Q5T3F8) -0.033, U2AF2 (UniProt P26368) -0.048, TMEM120A (UniProt Q9BXJ8) -0.036, TXN2 (UniProt Q99757) 0.029, TOM1 isoform 2 (UniProt O60784) 0.004, VPS33B (UniProt Q9H267) 0.044, TOM1L1 (UniProt O75674) -0.026, USP48 isoform 8 (UniProt Q86UV5) -0.049, TTC4 (UniProt O95801) 0.025, VDAC1 (UniProt C9JI87) -0.04, UCHL5 isoform 3 (UniProt Q9Y5K5) 0.102, TXNL1 (UniProt O43396) 0.016, TMEM177 (UniProt Q53S58) 0.01, USP25 isoform 3 (UniProt Q9UHP3) 0.011, UBE2E3 (UniProt Q969T4) 0.045, TMEM263 (UniProt Q8WUH6) -0.101, UFD1 isoform 1 (UniProt Q92890) -0.021, VAMP7 (UniProt P51809) -0.001, VPS8 (UniProt Q8N3P4) 0.012
